Source: PubChem BioAssay (Tox21)
“And” between values parts separate entries of the source, which are not always exact repeats. Equal entries are not always repeated. Results filed as inconclusive are left out. The source made the active and inactive calls. Unless noted, calls follow the shape of the full dose curve.

Tests used:
[1] = Nuclear factor erythroid 2-related factor 2/antioxidant responsive element (Nrf2/ARE) small molecule agonists: qHTS cell viability counter screen in human keratinocytes (AID 1919968; active = well fitted curve in the direction sought with a large enough effect in the repeat runs; an effect the other way counts as inactive or inconclusive; also: nearly all actives have a fitted effect of over 55% in size; also: potency is read from the fitted curve at half-maximal effect)
Summary of the method: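 Viability counter-screen: KeratinoSens reporter cells, DMSO-delivered compounds, 23 h at 37 C, CellTiter-Fluor fluorescence.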

[2] = Nuclear factor erythroid 2-related factor 2/antioxidant responsive element (Nrf2/ARE) small molecule agonists: luciferase reporter gene qHTS assay in human keratinocytes (AID 1919969); also: nearly all actives have a fitted effect of over 35% in size; also: potency is read from the fitted curve at half-maximal effect
[3] = molecular target: Gonadotropin-releasing hormone receptor (Homo sapiens) (UniProt P30968); assay: Human gonadotropin-releasing hormone receptor (GnRHR) small molecule agonists, calcium flux assay in GnRHR-HEK293 cells (AID 1920063); also: nearly all actives have a fitted effect of over 35% in size
Summary of the method: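 Tox21-format agonist screen using human GnRHR-expressing HEK293 cells and a fluorescent calcium dye; kinetic 3-min fluorescence reading after compound addition, 15-point concentration series run in triplicate.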

[4] = molecular target: KiSS-1 receptor (Homo sapiens) (UniProt Q969F8); assay: Human kisspeptin (KISS1R) small molecule agonists, calcium flux assay in KISS1R-HEK293 cells (AID 1920064; active = well fitted curve in the direction sought with a large enough effect in the repeat runs; an effect the other way counts as inactive or inconclusive)
Summary of the method: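 Intracellular calcium mobilization in KISS1R-HEK293 cells was recorded by fluorescence (Ex/Em 480/540) for 3 min following compound addition to cells pre-loaded 1 h with calcium dye.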

[5] = G protein-coupled receptor (GPCR) small molecule agonists, calcium flux assay: HEK293 wild type cell line counter screen (AID 1920065)
Summary of the method: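 In this agonist-mode screen, ATP is the positive control and DMSO the vehicle. Cells grow 18 h before a 1 h dye incubation at 37 C; signal is taken at Ex/Em 480/540 over 3 min.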

[6] = p53 small molecule agonists, cell-based qHTS assay with human liver microsomes (AID 1963577); also: potency is read from the fitted curve at half-maximal effect;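 as to activation: p53 response element beta-lactamase reporter cells with liver microsomes plus NADPH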
Summary of the method: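 In this qHTS, p53 response-element beta-lactamase cells receive test compound together with a microsome/NADPH activating system (0.5 mg/mL final each) and are incubated 16 h at 37 C before LiveBLAzer fluorescence detection.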

[7] = p53 small molecule agonists, cell-based qHTS assay with rat liver microsomes (AID 1963578)
Summary of the method: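 Agonist mode in p53RE-bla reporter cells, with compounds co-incubated 16 h at 37 C alongside 0.5 mg/mL rat liver microsomes and 0.5 mg/mL NADPH (final), followed by a 2 h LiveBLAzer detection step.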

[8] = p53 small molecule agonists, cell-based qHTS assay with human liver microsomes: qHTS cell viability counter screen (AID 1963579); also: nearly all actives have a fitted effect of over 45% in size
Summary of the method: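 Metabolically activated exposure: compounds, human liver microsomes and NADPH (0.5 mg/mL final apiece) were added to p53RE-bla cells seeded 5 h earlier, left 16 h at 37 C, and then assessed for viability by CellTiter-Glo luminescence.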

[9] = p53 small molecule agonists, cell-based qHTS assay with rat liver microsomes: qHTS cell viability counter screen (AID 1963580); also: nearly all actives have a fitted effect of over 45% in size
Summary of the method: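 Viability is assessed in parallel with the p53 reporter read: HCT-116 p53RE-bla cells receive compounds plus rat microsomes and NADPH (0.5 mg/mL final apiece), incubate 16 h at 37 C, and then CellTiter-Glo luminescence is recorded.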

[10] = p53 small molecule agonists, cell-based qHTS assay: qHTS cell viability counter screen (AID 1963581); also: nearly all actives have a fitted effect of over 45% in size; also: potency is read from the fitted curve at half-maximal effect
Summary of the method: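 Compounds are pinned onto HCT-116 p53RE-bla cells and left 16 h at 37 C. Following the reporter FRET read, ATP is quantified by CellTiter-Glo luminescence after 30 min at room temperature.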

[11] = p53 small molecule agonists, cell-based qHTS assay (AID 1963582; active = well fitted activation curve with a large enough effect in the signal ratio in the repeat runs, not every such curve was filed as active; the % refers to the signal ratio)
Summary of the method: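 Agonist activity was scored from beta-lactamase FRET fluorescence in p53RE-bla cells treated 16 h at 37 C with compounds in DMSO, substrate incubation being 2 h at room temperature.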

[12] = molecular target: 5-hydroxytryptamine receptor 2A (Homo sapiens) (UniProt P28223); assay: 5-hydroxytryptamine receptor 2A (HTR2A) small molecule antagonists, cell-based qHTS assay (AID 1963586); also: nearly all actives have a fitted effect of over 45% in size
Summary of the method: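 Antagonist-mode intracellular calcium assay: DOI (4 nM) added after 5 min compound pre-incubation at room temperature to dye-loaded HTR2A-CHO cells. Fluorescence followed for 3 min, sampled every second.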

[13] = molecular target: 5-hydroxytryptamine receptor 2A (Homo sapiens) (UniProt P28223); assay: 5-hydroxytryptamine receptor 2A (HTR2A) small molecule agonists, cell-based qHTS assay (AID 1963587); also: nearly all actives have a fitted effect of over 30% in size
Summary of the method: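 CHO cells stably expressing human HTR2A, plated 18 h, loaded with calcium dye 1 h at 37 C. Agonist mode: compounds added and intracellular calcium fluorescence recorded kinetically for 2 min at 1 sec intervals.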

[14] = molecular target: Muscarinic acetylcholine receptor M1 (Homo sapiens) (UniProt P11229); assay: Cholinergic receptor muscarinic 1 (CHRM1) small molecule antagonists, cell-based qHTS assay (AID 1963588); also: nearly all actives have a fitted effect of over 40% in size
Summary of the method: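 CHRM1-CHO calcium-flux assay, antagonist mode. Cells were seeded 18 h, dye-loaded 1 h at 37 C and given compound for 5 min at RT, then acetylcholine was added at 50nM. FDSS fluorescence was read 3 min; 15 concentrations, three runs.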

[15] = molecular target: Muscarinic acetylcholine receptor M1 (Homo sapiens) (UniProt P11229); assay: Cholinergic receptor muscarinic 1 (CHRM1) small molecule agonists, cell-based qHTS assay (AID 1963589); also: nearly all actives have a fitted effect of over 35% in size
Summary of the method: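 Stable CHRM1-CHO cells (human receptor) were incubated 18 h, dye-loaded for 1 h at 37 C and exposed to test compounds for agonist activity, with calcium-dependent fluorescence followed kinetically.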

[16] = molecular target: Beta-2 adrenergic receptor (Homo sapiens) (UniProt P07550); assay: Adrenergic beta2 receptor (ADRB2) small molecule antagonists, cell-based qHTS assay (AID 1963592); also: series mostly up to about 92 µM; nearly all actives have a fitted effect of over 50% in size
Summary of the method: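 Cells (CHO, stable ADRB2 overexpression) incubated 18-20hr at 37C; compounds added from DMSO; agonist mix (1nM isoproterenol, 100uM IBMX, 25uM Ro-20-1724) added; 0.5hr RT; d2-cAMP and anti-cAMP-cryptate added; 1hr RT; 665/615 nm read.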

[17] = molecular target: D(2) dopamine receptor (Homo sapiens) (UniProt P14416); assay: Dopamine D2 receptor (DRD2) small molecule agonists, cell-based qHTS assay (AID 1963594); also: nearly all actives have a fitted effect of over 35% in size
Summary of the method: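 HEK293 cells stably expressing human DRD2, pre-treated with PDE inhibitor Ro20-1724 (0.1 mM final) and compound 10 min at room temperature, then stimulated with NKH477 (200nM […]) for 30 min. cAMP read by HTRF (665/620 nm).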

[18] = molecular target: D(2) dopamine receptor (Homo sapiens) (UniProt P14416); assay: Dopamine D2 receptor (DRD2) small molecule antagonists, cell-based qHTS assay (AID 1963595; active = well fitted inhibition curve with a large enough effect in the signal ratio in the repeat runs, with a control signal flat; the % refers to the signal ratio)
Summary of the method: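 In this cell-based antagonist screen, compounds act for 10 min at room temperature before a 30 min challenge with 12 nM quinpirole and 200 nM NKH477. cAMP is quantified by HTRF competition in DRD2-HEK293 cells containing 0.1 mM Ro20-1724.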

[19] = cAMP Responsive Elements (CRE) small molecule antagonists, cell-based qHTS assay (AID 1963591; active = well fitted inhibition curve with a large enough effect in the signal ratio in the repeat runs, not every such curve was filed as active; the % refers to the signal ratio)
Summary of the method: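 qHTS in CRE-bla HEK 293T cells: compound in DMSO, then 0.25 uM NKH477 (final), 3 h at 37 °C/5% CO2; beta-lactamase FRET read-out after 2 h substrate incubation.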

[20] = cAMP Responsive Elements (CRE) small molecule agonists, cell-based qHTS assay (AID 1963590)
Summary of the method: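 FRET-based beta-lactamase readout (LiveBLAzer B/G, 2 h RT) quantified CRE activation in HEK 293T CRE-bla cells after 3 h treatment with DMSO-dissolved compounds.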

Measured: Potency

Gonadotropin-releasing hormone receptor (Homo sapiens), sequence (P30968 whole entry, looked up): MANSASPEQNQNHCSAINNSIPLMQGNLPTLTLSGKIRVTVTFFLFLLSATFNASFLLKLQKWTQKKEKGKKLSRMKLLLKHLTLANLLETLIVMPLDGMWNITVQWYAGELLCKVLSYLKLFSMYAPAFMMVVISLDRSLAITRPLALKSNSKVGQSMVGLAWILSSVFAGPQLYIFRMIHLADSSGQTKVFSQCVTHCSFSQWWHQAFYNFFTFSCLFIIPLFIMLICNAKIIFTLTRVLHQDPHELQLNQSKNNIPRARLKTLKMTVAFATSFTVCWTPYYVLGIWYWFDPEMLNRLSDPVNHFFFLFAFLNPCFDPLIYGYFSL
D(2) dopamine receptor (Homo sapiens), sequence (P14416 whole entry, looked up): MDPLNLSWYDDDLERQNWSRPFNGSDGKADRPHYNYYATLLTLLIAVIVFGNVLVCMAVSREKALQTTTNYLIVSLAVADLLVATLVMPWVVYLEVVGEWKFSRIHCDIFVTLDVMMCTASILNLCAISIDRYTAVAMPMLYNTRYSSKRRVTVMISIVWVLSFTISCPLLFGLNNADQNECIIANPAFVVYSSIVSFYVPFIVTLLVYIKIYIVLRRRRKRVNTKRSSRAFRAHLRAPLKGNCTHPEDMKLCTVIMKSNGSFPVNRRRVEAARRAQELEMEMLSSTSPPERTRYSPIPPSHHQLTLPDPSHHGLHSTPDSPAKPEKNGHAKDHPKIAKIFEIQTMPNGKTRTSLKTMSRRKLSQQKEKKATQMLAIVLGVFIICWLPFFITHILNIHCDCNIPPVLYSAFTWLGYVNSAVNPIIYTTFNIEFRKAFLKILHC
KiSS-1 receptor (Homo sapiens), sequence (Q969F8 whole entry, looked up): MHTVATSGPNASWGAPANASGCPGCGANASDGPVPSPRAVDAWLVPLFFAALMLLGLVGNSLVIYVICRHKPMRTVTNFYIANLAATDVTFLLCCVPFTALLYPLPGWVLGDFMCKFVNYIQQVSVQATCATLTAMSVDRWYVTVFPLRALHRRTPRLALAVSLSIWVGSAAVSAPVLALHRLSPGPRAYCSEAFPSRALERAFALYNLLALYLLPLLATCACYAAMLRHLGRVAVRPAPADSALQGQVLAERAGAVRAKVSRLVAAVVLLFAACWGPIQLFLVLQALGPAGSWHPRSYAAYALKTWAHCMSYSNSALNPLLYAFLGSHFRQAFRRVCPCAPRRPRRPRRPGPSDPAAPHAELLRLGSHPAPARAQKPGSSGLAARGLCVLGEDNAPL
Muscarinic acetylcholine receptor M1 (Homo sapiens), sequence (P11229 whole entry, looked up): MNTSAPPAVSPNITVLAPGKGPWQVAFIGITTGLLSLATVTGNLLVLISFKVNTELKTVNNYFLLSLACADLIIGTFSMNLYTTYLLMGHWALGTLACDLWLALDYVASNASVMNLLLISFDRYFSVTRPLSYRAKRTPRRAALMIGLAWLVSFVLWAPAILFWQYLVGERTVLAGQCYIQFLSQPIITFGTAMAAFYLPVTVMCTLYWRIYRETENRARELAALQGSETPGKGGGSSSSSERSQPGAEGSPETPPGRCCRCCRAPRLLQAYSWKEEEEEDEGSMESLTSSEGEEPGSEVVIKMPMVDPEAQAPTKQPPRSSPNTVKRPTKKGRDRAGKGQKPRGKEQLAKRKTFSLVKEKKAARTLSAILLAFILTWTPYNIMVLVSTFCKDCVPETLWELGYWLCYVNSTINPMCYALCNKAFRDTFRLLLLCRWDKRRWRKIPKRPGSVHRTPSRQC
Beta-2 adrenergic receptor (Homo sapiens), sequence (P07550 whole entry, looked up): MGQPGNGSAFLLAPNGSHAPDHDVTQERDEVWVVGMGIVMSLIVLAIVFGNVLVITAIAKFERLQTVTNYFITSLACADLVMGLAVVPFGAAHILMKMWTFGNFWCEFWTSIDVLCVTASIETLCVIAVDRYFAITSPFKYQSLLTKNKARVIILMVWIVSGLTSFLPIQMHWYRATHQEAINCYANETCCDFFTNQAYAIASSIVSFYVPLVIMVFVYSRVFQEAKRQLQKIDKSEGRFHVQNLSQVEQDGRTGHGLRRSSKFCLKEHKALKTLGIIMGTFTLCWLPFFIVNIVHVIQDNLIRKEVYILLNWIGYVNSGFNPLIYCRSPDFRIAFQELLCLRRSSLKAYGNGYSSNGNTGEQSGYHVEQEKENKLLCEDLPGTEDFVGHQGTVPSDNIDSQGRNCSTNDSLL
5-hydroxytryptamine receptor 2A (Homo sapiens), sequence (P28223 whole entry, looked up): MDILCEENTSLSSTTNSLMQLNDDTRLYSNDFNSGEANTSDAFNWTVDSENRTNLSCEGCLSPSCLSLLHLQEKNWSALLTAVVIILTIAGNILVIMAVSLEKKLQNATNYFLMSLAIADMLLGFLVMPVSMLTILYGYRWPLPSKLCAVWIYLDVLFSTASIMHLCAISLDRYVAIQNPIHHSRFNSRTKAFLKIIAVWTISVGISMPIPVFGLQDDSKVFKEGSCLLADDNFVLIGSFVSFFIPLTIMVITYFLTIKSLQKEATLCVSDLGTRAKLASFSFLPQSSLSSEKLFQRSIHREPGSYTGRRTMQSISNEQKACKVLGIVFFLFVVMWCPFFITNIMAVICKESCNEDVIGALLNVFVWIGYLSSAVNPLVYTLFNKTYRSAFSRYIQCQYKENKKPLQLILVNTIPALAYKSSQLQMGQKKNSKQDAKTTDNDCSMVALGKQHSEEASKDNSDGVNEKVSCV

CCCCCCCCC(=O)O
active: [6] 39.5 µM
not listed: [19] | [20]
inactive: all other assays above

O=Cc1ccc(CO)o1
not listed: [20]
inactive: all other assays above

CCC(=O)O
not listed: [13]
inactive: all other assays above

CCc1cccc(CC)c1N
not listed: [17] | [19]
inactive: all other assays above

Cc1cc(=O)[nH]c(=S)[nH]1
not listed: [15] | [19]
inactive: all other assays above

CC(C)CC(=O)CC(C)CC(C)C (centres undefined)
not listed: [14] | [20]
inactive: all other assays above

c1ccc(Oc2ccccc2)cc1
not listed: [14]
inactive: all other assays above

OCc1cccc(Oc2ccccc2)c1
not listed: [14]
inactive: all other assays above

CC1(C)OC(=O)NC1=O
not listed: [15] | [18] | [19]
inactive: all other assays above

CCCCCCO
not listed: [13] | [15]
inactive: all other assays above

O=C1CCCCCN1
not listed: [20]
inactive: all other assays above

C[Si]1(C)O[Si](C)(C)O[Si](C)(C)O[Si](C)(C)O1
not listed: [13] | [19]
inactive: all other assays above

Cc1cc(C2(c3cc(C)c(O)cc3C)OS(=O)(=O)c3ccccc32)c(C)cc1O
active: [1] 21.7 µM and 19.3 µM
not listed: [15] | [17] | [18]
inactive: all other assays above

O=C(OCc1ccccc1)c1ccccc1O
active: [2] 48.2 µM and 54.5 µM | [10] 45.8 µM
not listed: [15]
inactive: all other assays above

COc1ccc(C(Cl)=C(c2ccc(OC)cc2)c2ccc(OC)cc2)cc1
not listed: [17] | [20]
inactive: all other assays above
